Sampled rows, rich in hits. Any-hit rate of the full collection: about 11%.
RGS12 GoLoco inh: qHTS Assay for Inhibitors of RGS12 GoLoco Motif Activity (Red Fluorophore) | hit rate 0.44% among 230,000 | Potency, µM (series often up to 61.6 µM), usual class: inhibitors | Guanine nucleotide-binding protein G(i) subunit alpha-1 (Homo sapiens), P63096 | Gai1:RGS12 GoLoco peptide FP, rhodamine, 10 min; active = well fitted inhibition curve with a large enough effect, not every such curve was filed as active; inactive = no such curve, though single readings can be large or run the other way; note: nearly all actives have a fitted effect of over 30% in size
Target sequence (P63096 whole entry, looked up): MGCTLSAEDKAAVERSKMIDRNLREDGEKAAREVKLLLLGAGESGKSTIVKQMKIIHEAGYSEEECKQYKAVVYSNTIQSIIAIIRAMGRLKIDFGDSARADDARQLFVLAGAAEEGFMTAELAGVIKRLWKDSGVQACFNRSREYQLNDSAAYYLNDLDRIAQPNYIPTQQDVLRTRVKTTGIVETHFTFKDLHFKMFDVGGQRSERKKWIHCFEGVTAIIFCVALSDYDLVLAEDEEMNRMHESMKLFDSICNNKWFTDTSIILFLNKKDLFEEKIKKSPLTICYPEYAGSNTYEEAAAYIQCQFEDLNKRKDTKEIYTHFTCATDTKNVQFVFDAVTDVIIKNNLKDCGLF
HPGD block: qHTS Assay for Inhibitors of HPGD (15-Hydroxyprostaglandin Dehydrogenase); purified HPGD, NADH fluorescence kinetic, PGE2 substrate; Potency, µM, hits mostly inhibitors; hit rate 4.3% among 150,000; AID 894, 2007; active = well fitted inhibition curve with a large enough effect, not every such curve was filed as active; inconclusive = small, poorly fitted or top-dose-only effect, or another doubt; inactive = no such curve, though single readings can be large or run the other way
Target sequence (P15428 whole entry, looked up): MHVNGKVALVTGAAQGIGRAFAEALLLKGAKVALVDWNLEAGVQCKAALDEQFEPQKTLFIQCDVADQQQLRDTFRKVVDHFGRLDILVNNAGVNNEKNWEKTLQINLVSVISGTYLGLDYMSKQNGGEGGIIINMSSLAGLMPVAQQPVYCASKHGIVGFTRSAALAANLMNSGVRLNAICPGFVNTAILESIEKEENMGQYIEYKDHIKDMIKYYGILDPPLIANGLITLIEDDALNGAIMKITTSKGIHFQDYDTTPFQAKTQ
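20 nM HPGD preincubated 15 min at room temperature with compound in 50 mM Tris-HCl pH 8, 0.01% Tween 20. Started with 1 mM NAD+ and 30 uM prostaglandin E2; NADH fluorescence (360/450 nm) read 5 times over 30-s intervals, last minus first.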
ALDH1A1 inh: qHTS Assay for Inhibitors of Aldehyde Dehydrogenase 1 (ALDH1A1) | Aldehyde dehydrogenase 1A1 (Homo sapiens), P00352 | Purified ALDH1A1, NADH fluorescence, propionaldehyde substrate | Potency, µM (titrated, usually from 75.3 µM), actives largely listed as inhibitors | hit rate 7.3% among 220,000; active = well fitted inhibition curve with a large enough effect, not every such curve was filed as active; inconclusive = small, poorly fitted or top-dose-only effect, or another doubt; inactive = no such curve, though single readings can be large or run the other way
HTT ATP protect: qHTS Multiplex Assay to Identify Dual Action Probes in a Cell Model of Huntington: Cytoprotection (ATP). Potency, µM (highest dose often 56.4 µM), most hits filed as activators. PC12 HTT-Q103 induced, cytoprotection, ATP luminescence, 40 h. hit rate 0.14% among 230,000. AID 1471, 2008; note: nearly all actives have a fitted effect of over 45% in size
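PC12 cells stably carrying ecdysone-inducible Htt exon 1 (Q103)–GFP were induced with 100 nM tebufenozide (final) alongside library compounds in a dose series. Cytoprotection was scored as retained ATP by ATPlite luminescence.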
PNC inhibitor: High Content Assay for Compounds that inhibit the Assembly of the Perinucleolar Compartment; PC3M PTB-GFP, PNC prevalence imaging, 16 h; stronger effect = lower value; activity change (PNC), negative = inhibition, % at 10 µM; hit rate 3.1% among 140,000; AID 2417, 2010;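 active = readout at or below -70, meaning at least 70% loss of cells showing the perinucleolar compartment, a nuclear body marking cancer cells; inconclusive = readout between -30 and a set limit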
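Read-out is percentage of cells bearing a perinucleolar compartment, from automated 20x imaging of fixed, Hoechst-stained PC3M PTB-GFP cells. Cells were seeded 4 h, then exposed 16 h to compound (23 nl of library stock) in duplicate plates.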
HTT aggregate: qHTS Multiplex Assay to Identify Dual Action Probes in a Cell Model of Huntington: Aggregate Formation (GFP) | PC12 HttQ103-GFP aggregates, Acumen cytometry, 40 h | Potency, µM (doses to about 46.1 µM), actives largely listed as inhibitors | hit rate 1.1% among 220,000 | AID 1688, 2009; note: nearly all actives have a fitted effect of over 60% in size
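Quantitative HTS on tebufenozide-induced (100 nM) PC12 cells stably expressing polyQ103 Huntingtin exon 1–GFP. Reduction of bright GFP aggregates, detected by laser scanning cytometry after lysis, identified actives across the titration.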
Of the large screens only hits and unclear results are named; the others gave an inactive call; ! = repeats disagree. Unless noted, calls come from the whole dose curve; as a rule, active = well fitted curve in the direction sought with a large enough effect; inconclusive = small, poorly fitted or top-dose-only effect, or another doubt; inactive = no such curve, though single readings can be large; an effect the other way counts as inactive or inconclusive.

COC(=O)C1CCN(C(c2cc(OC)c(OC)c(OC)c2)c2sc3nc(C)nn3c2O)CC1 (configuration not stated)	PNC inhibitor inconclusive
O=C(NCCN1CCOCC1)c1ccc(Cc2nc3ccccc3[nH]2)cc1	none (no result: RGS12 GoLoco inh, HTT ATP protect, PNC inhibitor, HTT aggregate)
COc1ccc(CNC(=O)CCc2nc(-c3ccccc3F)no2)c(OC)c1	ALDH1A1 inh 10µM
O=c1c(-c2cccs2)nc2cnc(N3CCNCC3)nc2n1-c1ccccc1	HPGD block inconclusive, ALDH1A1 inh inconclusive (no result: PNC inhibitor, HTT aggregate)
COc1cccc(/C=N/NC(=O)CC(=O)NCCc2ccc(OC)c(OC)c2)c1	none
Cc1ccc(NC(=O)CSc2nnc(-c3ccco3)c(-c3ccco3)n2)cc1	HPGD block 11µM, ALDH1A1 inh 3.2µM
CC(C)(C)NNC(=S)Nc1cccc(C(F)(F)F)c1	none (no result: HPGD block, ALDH1A1 inh, PNC inhibitor)
Cc1[nH]c2ccccc2c1C(=O)COC(=O)Cn1c(C(F)(F)F)nc2ccccc21	PNC inhibitor -105
Cc1ccccc1Nc1nnc(SCC2CCCCO2)s1 (configuration not stated)	PNC inhibitor inconclusive
COc1ccc(NC(=O)C(=S)NC2CCCCC2)cc1	none (no result: HPGD block, PNC inhibitor)
CC(C)(C)C(=O)CSc1nc2ncc(Br)cc2[nH]1	ALDH1A1 inh inconclusive, PNC inhibitor -98 (no result: RGS12 GoLoco inh, HPGD block)
CC(C)(C)C1CCc2onc(C(=O)Nc3cccnc3)c2C1 (configuration not stated)	none
O=C(COC(=O)Cn1cnc2ccccc21)NCCCc1ccccc1	none (no result: HPGD block, PNC inhibitor)
CO[C@H]1COC(=O)[C@H](C)NC(=O)C/C=C\[C@@H](C)[C@H](OC)COC(=O)[C@@H](OCc2ccccc2)/C=C\[C@@H]1C	none (no result: RGS12 GoLoco inh, HPGD block, PNC inhibitor, HTT aggregate)
Cn1c2ccccc2c2nnc(SCc3nnc(-c4ccccc4)o3)nc21	none (no result: HPGD block, PNC inhibitor)
Cc1ccc(OCCOCCN(C)C)c(Cl)c1	PNC inhibitor -95.9
COC(=O)CN(c1ccccc1C)S(C)(=O)=O	none
CCOC(=S)N/C(=N\S(=O)(=O)c1ccccc1)c1ccccc1	HPGD block inconclusive, ALDH1A1 inh 11µM, PNC inhibitor -100
COc1ccc(-c2nc3cnc(N(C)C)nc3n(C[C@H]3CCCO3)c2=O)cc1	ALDH1A1 inh inconclusive (no result: HPGD block, PNC inhibitor, HTT aggregate)
CN(C)c1[nH]c(=O)c(C#N)c2c1CCN2Cc1ccccc1	HPGD block 13µM, ALDH1A1 inh inconclusive
COCC(=O)N1CCC2(CCN(Cc3ccc(C#N)cc3)CC2)CC1	none (no result: PNC inhibitor, HTT aggregate)
CCOC(=O)C1CCCN(S(=O)(=O)c2ccc(NC(C)=O)cc2)C1 (configuration not stated)	ALDH1A1 inh 2.8µM (no result: HPGD block, PNC inhibitor)
CC1=C(C#N)C(=O)NC(=O)/C1=C\c1ccc(-c2ccc(C)cc2[N+](=O)[O-])o1	ALDH1A1 inh 12.6µM (no result: HPGD block, PNC inhibitor)
COc1ccc(CN(CCC(c2ccccc2)c2ccc(OC(C)C)cc2)C(=O)CCl)cc1OC (configuration not stated)	HPGD block inconclusive, ALDH1A1 inh 10µM, PNC inhibitor inconclusive, HTT aggregate inconclusive
O=C(Cn1cnc2scc(-c3ccccc3)c2c1=O)N1CCOCC1	HTT aggregate inconclusive
O=C(c1cc2c(cc1Br)OCCCO2)N1CCCCC1	HPGD block 2.2µM
CC1CCN(Cc2c(O)ccc3c2O/C(=C\c2ccco2)C3=O)CC1	ALDH1A1 inh 25µM (no result: HTT ATP protect)
CC(C)c1ccc(C(=O)CC2(O)C(=O)N(CN3CCOCC3)c3ccccc32)cc1 (configuration not stated)	ALDH1A1 inh inconclusive
COc1ccc(CCNC(=O)COC(=O)C23CC4CC(CC(C4)C2)C3)cc1	ALDH1A1 inh 22.4µM
CCCc1ccc(-c2cc(C(=O)NC3=NCCS3)c3ccccc3n2)cc1	PNC inhibitor inconclusive, HTT aggregate 4µM (no result: RGS12 GoLoco inh, HPGD block)
CC(C)C[C@@H](CC(=O)N[C@@H](CCC(=O)O)CC(=O)O)NC(=O)[C@@H]1CNCC[C@H]1NC(=O)C[C@H](CCCN)NC(=O)C[C@H](Cc1ccccc1)NC(=O)[C@@H]1CCCC[C@H]1N	none (no result: PNC inhibitor, HTT aggregate)
O=C(c1ccccc1C(=O)N1CCN(c2ccccc2)CC1)N1CCN(c2ccccc2)CC1	ALDH1A1 inh inconclusive
CCN(CC)c1ccc(S(=O)(=O)Nc2cc(Cl)ccc2Cl)cc1NC(=S)NC(=O)C1CCCC1	ALDH1A1 inh 22µM
O=C(c1c[nH]c(C(=O)N2CCN(Cc3ccccc3)CC2)c1)C1CCCCC1	ALDH1A1 inh 7.94µM (no result: HPGD block, PNC inhibitor)
CCC(=O)Nc1nc2c(OC)ccc(C)c2s1	HPGD block inconclusive
CCOC(=O)C1=C(C)N(C)C(C)=C(C(=O)OCC)C1c1ccsc1	none (no result: HPGD block, PNC inhibitor)
CN(C)c1ccc(CN(C(=O)COc2ccc(Br)cc2)C2CCS(=O)(=O)C2)cc1 (configuration not stated)	ALDH1A1 inh 28µM
COc1cc(NCC[C@@H]2CCCCN2)c2ncccc2c1	none (no result: PNC inhibitor, HTT aggregate)
O=C(O)C1CC(=O)n2c(nc3ccccc32)S1 (configuration not stated)	ALDH1A1 inh 25.1µM
Cc1ccccc1CSCc1nc(N)nc(Nc2ccccc2C)n1	ALDH1A1 inh inconclusive (no result: HPGD block, PNC inhibitor)
COc1ccc([N+](=O)[O-])cc1NC(=O)c1ccccc1SC	ALDH1A1 inh inconclusive (no result: HPGD block, HTT ATP protect, PNC inhibitor)
O=C(O)c1ccc(C(=O)c2ccccc2)c(C(=O)O)c1	none (no result: PNC inhibitor, HTT aggregate)
Cc1ccc(NS(=O)(=O)c2cc(C(=O)O)ccc2Cl)cc1C	none (no result: RGS12 GoLoco inh, HTT ATP protect, PNC inhibitor, HTT aggregate)
CC(=O)N(Cc1cc2c(C)cc(C)cc2[nH]c1=O)C1CCCCC1	ALDH1A1 inh inconclusive
Cn1c(N=NC(=O)c2ccccc2)c(O)c2ccccc21	ALDH1A1 inh inconclusive, PNC inhibitor -86 (no result: HTT ATP protect)
COc1ccc(-c2cc3cc(OC)c(OC)cc3c(C)n2)cc1	none (no result: HPGD block, ALDH1A1 inh, PNC inhibitor)
CC1CCN(c2c(NCC3CCC(C(=O)NCc4ccccc4Cl)CC3)c(=O)c2=O)CC1 (configuration not stated)	HPGD block 16µM (no result: HTT ATP protect)
CC1CCC(C(C)C)C(OCC(O)CN2CCOCC2)C1 (configuration not stated)	PNC inhibitor -109.7
CCC(C)c1ccc(NC(=S)NCc2cccnc2)cc1 (configuration not stated)	HPGD block inconclusive, ALDH1A1 inh 15.8µM
Cc1nc(NS(=O)(=O)c2ccccc2)sc1C(=O)NN	none (no result: HPGD block, PNC inhibitor)
C=CCN(CC=C)C(=S)Nc1ccc2nsnc2c1	ALDH1A1 inh 11µM (no result: HPGD block, PNC inhibitor)
